Screening data deposited in PubChem by several laboratories.
This is a sample that favours compounds with a hit; in the whole collection about 1.8% have one here.
ABCB6 inh 2: ABCB6 transporter inhibitors, primary screen, K562-ABCB6 cells, flow cytometry, MLPCN library; K562-ABCB6 porphyrin accumulation, 1 h; hits give low values; 360,000 compounds, 0.19% hits; ATP-binding cassette sub-family B member 6 (Homo sapiens), Q9NP58; fluorescence ratio to DMSO, % at 10 µM;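 active means fluorescence ratio to DMSO below 75%, the collection mean minus 3 SD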;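 further: signal is porphyrin accumulated inside mitochondria; 100% equals median channel fluorescence of DMSO control wells; lower ratio means ABCB6 inhibition with less porphyrin fluorescence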
Target sequence (Q9NP58 whole entry, looked up): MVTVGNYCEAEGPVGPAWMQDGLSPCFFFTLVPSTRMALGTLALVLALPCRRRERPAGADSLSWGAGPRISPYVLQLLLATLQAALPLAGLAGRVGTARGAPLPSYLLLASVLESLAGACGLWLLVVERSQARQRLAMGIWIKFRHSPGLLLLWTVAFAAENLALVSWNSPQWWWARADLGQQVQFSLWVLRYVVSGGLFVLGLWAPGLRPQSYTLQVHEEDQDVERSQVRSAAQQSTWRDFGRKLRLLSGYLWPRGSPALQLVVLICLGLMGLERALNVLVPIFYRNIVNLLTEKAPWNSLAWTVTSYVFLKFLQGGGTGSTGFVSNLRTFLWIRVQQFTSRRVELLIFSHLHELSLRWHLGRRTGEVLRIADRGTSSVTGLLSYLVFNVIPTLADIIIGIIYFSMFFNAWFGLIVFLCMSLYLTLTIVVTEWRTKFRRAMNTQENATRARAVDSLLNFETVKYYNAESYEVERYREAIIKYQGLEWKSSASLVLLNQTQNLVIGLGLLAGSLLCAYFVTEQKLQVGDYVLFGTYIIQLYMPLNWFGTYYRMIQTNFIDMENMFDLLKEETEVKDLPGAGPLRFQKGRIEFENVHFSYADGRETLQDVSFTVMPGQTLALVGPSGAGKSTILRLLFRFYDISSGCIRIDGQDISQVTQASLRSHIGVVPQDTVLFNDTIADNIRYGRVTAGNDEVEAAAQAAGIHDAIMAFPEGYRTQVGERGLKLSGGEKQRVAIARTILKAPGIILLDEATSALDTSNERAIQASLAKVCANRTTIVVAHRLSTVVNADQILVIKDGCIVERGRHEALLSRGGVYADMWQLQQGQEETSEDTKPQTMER
GSIS activator: GLuc luminescence reporter in INS-1E cells, primary screen for activators of glucose-dependent secretion of insulin; 370,000 compounds, 0.61% hits; activation, % at 16.6 µM; INS-1E GLuc reporter insulin secretion, 2-3 h;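 active means lowest replicate activation of at least 40%, so every replicate reaches that level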;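 further: 0% = median of neutral control wells and 100% = median of IBMX positive control wells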
hiPSC survival: enhancers of single-cell hiPSC survival, primary screen, ATPlite luminescence; 100% = ROCK inhibitor wells, 0% = DMSO; survival enhancement, % at 20 µM; 360,000 compounds, 0.044% hits; AID 602274, 2012; in the data active means survival enhancement above about 18%;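 further: cells exposed to compounds for 16 hours before the ATP read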
NRP1-CendR mod: modulators of CendR peptide binding to NRP-1, primary screen, biochemical, fluorescence polarization, uHTS; Neuropilin-1 (Homo sapiens), O14786; FAM-RPARPAR peptide binding to NRP-1; inhibition, % at 25 µM; 360,000 compounds, 0.85% hits;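 active means inhibition or corrected inhibition above about 18%, plus a signal ratio from 0.5 to 1.5, limit read from the data, passing the limit was not always enough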
ARNT-TACC3 inh: disruptors of ARNT/TACC3 protein interaction, primary screen, biochemical, AlphaScreen, single concentration; inhibition, % at 9.99 µM; AlphaScreen His-ARNT PAS-B/GST-TACC3 binding, luminescence; TACC3 fragment carries E629A point mutation; 390,000 compounds, 0.66% hits; Transforming acidic coiled-coil-containing protein 3 (Homo sapiens), Q9Y6A5;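 active means mean inhibition of replicates at least 50% and at least half of replicates each reaching 50%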;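 further: 0% = complete ARNT plus TACC3 wells and 100% = ARNT alone without TACC3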
Active calls of the source: *; x = no result given; + = active, no number.

SMILES	ABCB6 inh 2	GSIS activator	hiPSC survival	NRP1-CendR mod	ARNT-TACC3 inh
C/C=C/Cn1c(Br)nc2c1c(=O)[nH]c(=O)n2C	101	65*	2	9	-2
C[C@H]1CN([C@@H](C)CO)C(=O)Cc2cc(NS(=O)(=O)c3cccs3)ccc2O[C@@H]1CN(C)Cc1ccncc1	x	-14	x	x	-4
CC(C)n1nccc1NC(=O)COC(=O)c1ccc(NC(N)=O)cc1	100	10	-1	24*	1
Cc1ccc2c(c1)C=CC(C#N)N2C(=O)Oc1ccccc1 (centres undefined)	101	14	-4	-2	x
COc1ccc(Nc2nc(N)nc(COc3ccc(OC)cc3)n2)cc1	76	x	0	0	-4
CN1C(=S)N(c2ccccc2)C(=O)/C1=C/c1cccs1	100	68*	0	-2	2
O=c1[nH]c(/C=C\c2cccc(O)c2)nc(O)c1[N+](=O)[O-]	98	-8	0	-42	12
O=C(CSC1=NNC(c2ccccn2)S1)Nc1ccc(C(F)(F)F)cc1 (centres undefined)	103	-11	1	3	76*
Cn1cccc1-c1nc2ccc(NC(=O)c3cccs3)cc2[nH]1	85	x	2	-14	36*
COc1ccc(S(=O)(=O)N(C)C[C@@H]2OCCCC[C@H](C)Oc3ccc(NS(=O)(=O)c4ccc(F)cc4)cc3C(=O)N([C@@H](C)CO)C[C@H]2C)cc1	x	-10	x	x	-3
C[C@@H]1CN([C@@H](C)CO)C(=O)c2ccccc2-c2ccccc2CO[C@H]1CN(C)S(=O)(=O)c1ccccc1F	x	-9	x	x	x
COC(=O)CCCC1=CC2=C(c3ccccc3)C(=O)C(C)(OC(=O)C3CCCC3)C(=O)C2=CN1CC(C)C (centres undefined)	109	-1	1	28*	-18
CCOC(=O)N1CCC(=NNc2ncc(C(F)(F)F)cc2Cl)CC1	95	8	0	-9	1
COc1ccc(-c2nnc3c4ccccc4c(C)nn23)cc1S(=O)(=O)N1CCN(CCO)CC1	102	x	2	8	+
CCC(=O)N[C@H]1C=C[C@H](CC(=O)NCc2ccc(OC)cc2)O[C@@H]1CO	x	-14	x	x	-16
C=CCNC(=O)C1CC(=O)N(c2ccc(OCC(=O)NCc3ccccc3)cc2)C1 (centres undefined)	103	x	6	26*	-1
CCCC(=O)NC1=C(Cl)C(=O)c2ccccc2C1=O	105	x	-2	17	25*
CN1OC[C@@H]2CN(Cc3ccccc3)[C@H](c3cccc(Oc4ccccc4)c3)C[C@@H]21	98	1	3	25*	4
O=C(C[C@@H]1CC[C@@H]2[C@H](COC[C@H](O)CN2Cc2ccc(F)cc2)O1)N1CCc2ccccc2C1	x	-13	x	x	9
C[C@@H](C(=O)Nc1ccc(SC(F)F)cc1)N1C(=O)C2CCCCC2C1=O (some centres undefined)	99	-22	-4	22*	-3
O=C(Nc1cccnc1)c1cc(-c2ccccc2)on1	101	x	-3	-6	-3
Cc1ccc(Cn2ccsc2=NC(=O)COC(=O)c2ccc(NC(=O)CC#N)cc2)cc1	97	-27	0	-5	-1
COc1cc(-c2ccccc2)nc2ccccc12	102	x	0	0	-6
Cc1ccccc1OCc1nnc(SCC(=O)Nc2ccc3c(c2)oc2ccccc23)n1C	79	131*	0	-9	-2
C=CCSc1nn2c(=O)c3ccccc3nc2s1	100	x	-1	0	8
SMILES	ABCB6 inh 2	GSIS activator	hiPSC survival	NRP1-CendR mod	ARNT-TACC3 inh
CC(=O)N1CCN(C(=O)c2cc3ccccc3o2)CC1	104	5	0	10	-4
COc1ccc(C=C(C(=O)O)c2ccc(OC)cc2)cc1	101	49*	-1	6	x
O=C(N/N=C/c1cc(Br)ccc1O)c1ccncc1	108	1	0	-30	61*
Cc1cccc(-n2c(SCC(=O)NCc3ccc4c(c3)OCO4)nc3ccccc3c2=O)c1	95	17	-1	-7	-7
CCC(=O)N1C[C@@H](C)[C@@H](OC)CN(C)C(=O)c2ccc(NC(=O)C3CC3)cc2OC[C@@H]1C	x	4	x	x	-6
C[C@H](O)C#Cc1cnc2c(c1)C(=O)N([C@@H](C)CO)C[C@@H](C)[C@@H](CN(C)C(=O)c1ccccc1F)O2	x	12	x	x	-7
CC(C)(C)c1cc(NCCCn2ccnc2)n2ncc(-c3ccc(Cl)cc3)c2n1	109	817*	3	0	1
CCCC[C@@H]1CNC(=O)C(=O)N1CC1CCCCC1	100	13	-2	-10	x
COc1ccc2cc(C3=CC(=O)CCC3)ccc2c1	96	1	7	28*	-4
CCCCC(O)(CCCC)C(=O)NN(C(=O)OC)c1ccccc1	87	0	0	31*	-4
CN(NC(=O)Nc1ccc(Cl)cc1)c1c(Cl)c(Cl)nn1C	95	-9	-2	20*	-13
CCC(C)NC(=O)c1cnn2c1NC(c1cccs1)CC2C(F)(F)F (centres undefined)	103	x	2	22*	x
CSc1ncccc1C(=O)OCC(=O)Nc1ccc(C)c(S(=O)(=O)N2CCOCC2)c1	97	x	2	20*	-2
COc1ccccc1/C=C1/C(=O)N(c2ccccc2)N=C1C	74*	2	0	5	-4
COc1ccc(NC(=O)Nc2ccc3c(c2)CC(=O)N([C@H](C)CO)C[C@H](C)[C@H](CN(C)C(=O)Nc2ccc(OC)cc2)O3)cc1	x	1	x	x	6
Cc1cc(NC(=O)CCC(=O)NNC(=O)c2ccc(C(C)(C)C)cc2)no1	90	3	-2	36*	3
COc1cc([N+](=O)[O-])cc(/C=N/NC(=O)c2cncc(Br)c2)c1O	99	-5	1	-82	69*
COCCn1c(=O)[nH]c(=O)c2c1nc(-c1ccc(-c3ccc(Cl)cc3[N+](=O)[O-])o1)n2Cc1ccccc1	113	4	-1	-21	-6
CCC(=O)N(CC)c1nc(-c2ccc(OC)cc2)cs1	103	x	3	2	-9
Cc1cc2cc(CNC(=O)c3ccc(S(=O)(=O)N4CCCC4)cc3)ccc2n1C	94	-46	-2	26*	2
O=C1O[C@@H](c2ccc(O)cc2)Cc2cccc(O)c21	96	12	-2	30*	-2
C/C(=N\NC(=S)NC(C)C)c1ccccc1	93	54*	1	2	5
COc1ccc(C#Cc2ccc3c(c2)[C@@H]2[C@@H](CCN2C(=O)C2CCCCC2)[C@@H](CO)N3)cc1	x	3	x	x	10
CCCOP(=O)(c1ccccc1)c1ccccc1	97	5	-1	0	3
Nc1ccccc1N=Nc1ccccc1N	100	-3	-3	8	22
